Sa growth inh – inhibitors of Staphylococcus aureus growth at 42 °C. relative growth, % (test concentration not listed). 170,000 tested, 0.53% active. S. aureus RN4220 growth, OD600, 20 h; stronger effect = lower value. AID 720641;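 active means relative growth at most 50% at the other temperature and 20+ points below 30 °C, or under 10% at both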
S aureus helic – S. aureus DNA helicase inhibition | purified S. aureus helicase, fluorescence unwinding assay | inhibition, % (concentration not given with the values) | 120,000 tested, 0.05% active | AID 485395; in the data active means inhibition above about 25%, passing the limit was not always enough
A number is an active result. The entries come from a sample that favours hits as a whole.

What do the screens show for `COc1ccccc1C(=O)NCC(=O)N1CCN(S(=O)(=O)c2cc(C)ccc2C)CC1`?
Sa growth inh: inactive; S aureus helic: inactive

What do the screens show for `COc1ccc(-c2nnc(NC(=O)c3ccc(S(=O)(=O)N4CCCc5ccccc54)cc3)o2)cc1`?
Sa growth inh: inactive; S aureus helic: inactive

How did CCOC(=O)C1=C(c2ccccc2)OC(N)=C(C#N)C1CC(C)C (stereo not drawn) do in these assays?
S aureus helic: inactive

Results for Cc1nccn1CCCN ?
Sa growth inh: inactive; S aureus helic: inactive

What do the screens show for `Cc1oc2c(c1C(=O)N1CCC(C)CC1)C(=O)c1ccccc1C2=O`?
Sa growth inh: inactive; S aureus helic: inactive

What do the screens show for `COC(=O)n1c(=O)oc2cc(S(=O)(=O)Nc3ccc(C)cc3)ccc21`?
Sa growth inh: inactive; S aureus helic: inactive

How did CC1CC(C)CN(C(=O)CSc2ncnc3ccccc23)C1 (stereo not drawn) do in these assays?
Sa growth inh: inactive; S aureus helic: inactive

Results for CCOC(=O)N1CCN(CCC(=O)c2ccc(OC)cc2)CC1 ?
Sa growth inh: inactive; S aureus helic: inactive

Results for Cc1oc2c(c1C(=O)NC(C)(C)C)C(=O)c1ccccc1C2=O ?
Sa growth inh: 5.7; S aureus helic: inactive

How did CN1C(=O)/C(=C\C(=O)c2cccs2)c2ccccc21 do in these assays?
Sa growth inh: 2.9; S aureus helic: inactive

Results for CCOc1cccc(OCC)c2c(C)[n+](C)c(C)c1-2 ?
Sa growth inh: inactive; S aureus helic: 58

Results for Cc1ccc(N(c2ccc(C)cc2)c2cccnc2)cc1 ?
Sa growth inh: 5.5; S aureus helic: inactive

How did CCN1/C(=C/c2scc[n+]2C)C=C(C)c2cc(OC)c3ccccc3c21 do in these assays?
Sa growth inh: -1.3; S aureus helic: inactive

What do the screens show for `Cc1ccc(-c2cc(=O)c3ccccc3o2)cc1`?
Sa growth inh: inactive

What do the screens show for `CN(C1CCCCC1)S(=O)(=O)c1ccc(C(=O)Nc2ccccc2)cc1`?
S aureus helic: inactive

How did COc1ccc(CCNC(=O)c2ccc(S(=O)(=O)N3CCCC3)cc2)cc1 do in these assays?
Sa growth inh: inactive; S aureus helic: inactive

What do the screens show for `Cc1nc2c(C(=O)NCCc3ccc(Cl)cc3)c[nH]n2c(=O)c1Cc1ccccc1F`?
Sa growth inh: 1.1

How did Cc1ccc(C(c2c(O)ccc3ccccc23)N2CCOCC2)o1 (stereo not drawn) do in these assays?
Sa growth inh: -0.6; S aureus helic: inactive

How did CCCc1cc(=O)[nH]c(SCC(=O)N(CC(C)C)C2CCS(=O)(=O)C2)n1 (stereo not drawn) do in these assays?
Sa growth inh: inactive; S aureus helic: inactive

How did COc1ccc(N2C(=O)CS/C2=N/S(=O)(=O)c2ccc(F)cc2)cc1 do in these assays?
S aureus helic: inactive

What do the screens show for `CC(C)c1cc(NC(=O)COC(=O)c2ccccc2Oc2ccccc2)on1`?
Sa growth inh: inactive; S aureus helic: inactive

Results for CCCSc1nc(C2CC2)nc2c1c(=O)n(C)c(=O)n2CCC ?
Sa growth inh: inactive; S aureus helic: inactive

Results for CC(C)(C)c1ccccc1OCCCCCn1ccnc1 ?
Sa growth inh: -1.0; S aureus helic: inactive

What do the screens show for `O=C(CN1CCN(S(=O)(=O)c2ccc3c(c2)OCCO3)CC1)NC1CCCc2ccccc21` (stereo not drawn)?
Sa growth inh: inactive; S aureus helic: inactive

What do the screens show for `CCN(CC)C(=O)C1CCC(=O)N(c2ccc(OC)cc2)C1c1ccc(OC)c(OC)c1` (stereo not drawn)?
Sa growth inh: inactive; S aureus helic: inactive

What do the screens show for `N#Cc1cc2c(nc1SCc1ccncc1)CCCCC2`?
Sa growth inh: inactive; S aureus helic: inactive

Results for Cc1cc(Nc2ncc(Cl)cc2Cl)n[nH]1 ?
Sa growth inh: 2.2; S aureus helic: inactive

What do the screens show for `O=C(Nc1nc2ccccc2[nH]1)C1CCCN(C(=O)c2ccc(Cl)cc2)C1` (stereo not drawn)?
Sa growth inh: inactive; S aureus helic: inactive

Results for COc1ccc(OC)c(NC(=O)CSc2nnc(CNc3ccc(C)cc3C)n2CC2CCCO2)c1 (stereo not drawn) ?
Sa growth inh: inactive; S aureus helic: inactive

What do the screens show for `Nc1nc(=S)nc(Cc2ccc3c(c2)CCC3)[nH]1`?
Sa growth inh: 45.3; S aureus helic: inactive

How did CC1=C/C(=N/N=c2\sc3ccccc3n2C)CC(C)(C)C1 do in these assays?
Sa growth inh: inactive; S aureus helic: inactive

Results for COc1ccc(/C=N\N2CCN(Cc3ccc(C)cc3)CC2)cc1OC ?
Sa growth inh: inactive; S aureus helic: inactive

How did O=C(Nc1nnc(-c2ccc(Cl)cc2)o1)C1CC1 do in these assays?
Sa growth inh: 2.6; S aureus helic: inactive

Results for Cc1noc(C)c1COC(=O)c1cc(S(=O)(=O)NC(C)C)ccc1Br ?
Sa growth inh: inactive; S aureus helic: inactive

What do the screens show for `Cc1ccc(C)c(N2N=C(C(=O)OCC(=O)NC3CC3)CCC2=O)c1`?
Sa growth inh: inactive; S aureus helic: inactive

Results for CN(CC(=O)Nc1ncc(Cl)cc1Cl)Cc1ccc(Cl)cc1 ?
Sa growth inh: inactive; S aureus helic: inactive

What do the screens show for `Cc1nnc(SCC(=O)N(CC(C)C)C2CCS(=O)(=O)C2)s1` (stereo not drawn)?
Sa growth inh: inactive; S aureus helic: 26

What do the screens show for `Cc1cc2nc3ccc(=[N+](C)C)cc-3sc2cc1N`?
Sa growth inh: inactive; S aureus helic: 132

What do the screens show for `COc1ccc(-c2noc(CC(=O)N3CCCCCC3)n2)cc1`?
Sa growth inh: inactive; S aureus helic: inactive

How did CC(C)S(=O)(=O)c1ccc(Cl)cc1 do in these assays?
Sa growth inh: inactive; S aureus helic: inactive

What do the screens show for `CC(C)(C)C(=O)COC(=O)C1(c2ccc(F)cc2)CCCC1`?
Sa growth inh: inactive; S aureus helic: inactive

What do the screens show for `CN(C)c1ccc2nc3ccc(=[N+](C)C)cc-3sc2c1`?
Sa growth inh: inactive

Results for CCN1CCC(=NNc2ccc(Cl)c(C(=O)O)c2)CC1 ?
Sa growth inh: inactive; S aureus helic: inactive

Results for Cc1ccc(CNC(=O)c2c[nH]n3c(=O)c(Cc4ccc(F)cc4Cl)c(C)nc23)cc1 ?
Sa growth inh: 0.6

How did O=C(NCc1ccccc1Cl)c1ccc(Cn2cc(Cl)cn2)cc1 do in these assays?
Sa growth inh: 2.9; S aureus helic: inactive

How did CCNc1nc(SCC(=O)NC(=O)NCc2ccccc2)nc2sc3c(c12)CCN(C)C3 do in these assays?
Sa growth inh: inactive

What do the screens show for `CCNc1nc(SCc2ccc(Cl)cc2)nc2sc3c(c12)CCN(C)C3`?
Sa growth inh: 10.0

How did O=C(O)CSc1nnc(NC2CCCCC2)s1 do in these assays?
Sa growth inh: inactive; S aureus helic: inactive

What do the screens show for `CCOC(=O)c1ccc(N2COc3ccc4c5c(c(=O)oc4c3C2)CCC5)cc1`?
Sa growth inh: inactive; S aureus helic: inactive

What do the screens show for `COc1ccc(-c2nnc(NC(=O)C3CC3)o2)cc1`?
Sa growth inh: inactive; S aureus helic: inactive

How did Nc1ccn([C@@H]2O[C@H](CO)[C@@H](O)C2O)c(=O)n1 (stereo partly drawn) do in these assays?
Sa growth inh: inactive

How did CCN1CCOC(=O)C1CC(=O)Nc1ccccc1C(F)(F)F (stereo not drawn) do in these assays?
Sa growth inh: 30

How did O=S(=O)(c1ccc(Cl)cc1)N1CCc2ccccc21 do in these assays?
Sa growth inh: 0.3; S aureus helic: inactive

Screens: PubChem, ICCB-Longwood Screening Facility, Harvard Medical School
